About 83,000 compounds went through this panel and 20% of them were active in at least one assay; those are over-represented in the sample as a whole.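 Method: cells in 96-well plates; compound added at one concentration; 48 h incubation; percent growth measured; values under 10 scored active.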 Active and inactive are the calls of the source.

The test system of this experiment is SW-620 colon. The experiment can be described thus: NCI-60 one-dose screen, 48 h (100 = growth as untreated, 0 = no growth, -100 = all killed). Particulars: 10 µM unless noted.
Take `CC1=C(C)C(=O)C(Nc2ccc(C)c(C)c2)=C(Br)C1=O`: the growth was 103% (inactive).

For the compound `COc1cc(/C=C2/C(=O)Nc3ccc(Cl)cc32)ccc1OCc1ccc(Cl)cc1`, the growth was 59.7% (inactive). For `Cc1ccc2c(n1)C(=O)C(Cl)=C(Nc1ccc(C(C)C)cc1)C2=O`, the growth is -22.8% (active). With `CN1CCN(c2ccc(Nc3nc(NCCNS(=O)(=O)c4ccccc4)c4sccc4n3)cc2)CC1`, the growth is 101% (inactive).

With `CNC(=O)c1cc(N2CCc3cc(NC(=O)Nc4ccc(N5CCN(C)CC5)c(C(F)(F)F)c4)ccc32)ccn1`, the growth is 3.68% (active). For `C=C(C)[C@@H]1CC[C@]2(COCCCNCCCN)CC[C@]3(C)[C@H](CC[C@@H]4[C@@]5(C)CC[C@H](O)C(C)(C)[C@@H]5CC[C@]43C)[C@@H]12` the value was -68.1% (active); for `CN1CCN(Cc2ccc(NC(=O)c3cncc(C#Cc4cnc5ccc(OCC6COC6)nn45)c3)cc2C(F)(F)F)CC1`, -29.8% (active). The figure for `CCN(CC)S(=O)(=O)c1ccc(-c2nc(C(Cl)Cl)nc3cc(-c4ccc(F)cc4)nn23)cc1` is 23.5% (inactive).

In the case of `O=C(COc1ccc(/C=C2\C(=O)Nc3ccc(F)cc32)cc1)Nc1ccccc1`, the growth is 103% (inactive).

Turning to `CN1CCN(c2ccc(Nc3nc(NCCCNS(=O)(=O)c4ccc(F)cc4)c4sccc4n3)cc2)CC1`, the growth is 70.1% (inactive).

With `COc1cccc(N2CCN(C3=C(Cl)C(=O)c4ncccc4C3=O)CC2)c1`, the growth was 14.3% (inactive).

`C#CCOc1cccc(-c2nc(N)nc(Nc3ccccc3SSc3ccccc3Nc3nc(N)nc(-c4cccc(OCC#C)c4)n3)n2)c1`: the growth was 71.4% (inactive). Take `O=C(CSc1nnc(-c2ccc(Cl)cc2)n1-c1ccccc1)Nc1ccc(Cl)cc1`: the growth is 58.6% (inactive).

Consider `NC(=O)n1c(=O)n(-c2cccc(C(F)(F)F)c2)c(=O)c2cc(-c3ccc(F)cc3F)ccc21`, for which the growth was 14.1% (inactive).

Turning to `C#CCOc1ccc(/C=N/Nc2nc(-c3ccc(OC)cc3)cs2)cc1`, the growth is 93.3% (inactive). For `O=C(CSc1nnc(-c2ccc(Cl)cc2)n1-c1ccccc1)Nc1ccccc1Cl` the value was 51.6% (inactive); for `CCOC(=O)c1c(NC(=O)c2cccc(C(F)(F)F)c2)sc2c3c(ccc12)OCN(C)C3`, -76.5% (active). On to `CN1CCN(Cc2ccc(NC(=O)c3cncc(C#Cc4cnc5ccc(OCCCS(C)(=O)=O)nn45)c3)cc2C(F)(F)F)CC1`, for which the growth is 1.18% (active). For `CCOC(=O)c1c(NCC(=O)Nc2cccc([N+](=O)[O-])c2)sc(C(C)=O)c1C`, the growth was 3.65% (active). As for `N#Cc1c(-c2cccs2)cc(-c2cnccn2)nc1SCC(=O)N/N=C/c1ccccc1`, the growth was 8.83% (active). The figure for `CN1CCN(Cc2ccc(NC(=O)c3cncc(C#Cc4cnc5ccc(O[C@@H]6CCOC6)nn45)c3)cc2C(F)(F)F)CC1` is -28% (active); for `O=C(CCCCCCNC(=O)c1csc(Br)n1)NO` it is 7.18% (active). For the compound `O=C(NCCNc1cc(-c2cn(-c3ccccc3)nc2-c2cccc(O)c2)ccn1)Nc1cc(C(F)(F)F)cc(C(F)(F)F)c1`, the growth is 101% (inactive). With `COC(=O)c1ccc(NC2=C(Cl)C(=O)c3nc(C)ccc3C2=O)cc1`, the growth was 18.3% (inactive).

For the compound `CCOP(=O)(OCC)OC[C@]12CCC(C)(C)C[C@H]1C1=CC[C@@H]3[C@@]4(C)CC[C@H](OP(=O)(OCC)OCC)C(C)(C)[C@@H]4CC[C@@]3(C)[C@]1(C)CC2`, the growth is 68.4% (inactive).

For `C/C(=N/N)c1nnn(-c2ccc(Br)cc2)c1C`, the growth is 105% (inactive).

Take `O=C(N/N=C\c1ccc(F)cc1)c1ccc2nc(-c3ccc(Br)cc3)[nH]c2c1`: the growth is 2.87% (active). On to `O=C1Nc2ccc(F)cc2/C1=C\C(=O)c1ccc(NS(=O)(=O)c2ccccc2)cc1`, for which the growth was 43.1% (inactive).

Turning to `CCCCCc1ccc(S(=O)(=O)Nc2cc(-c3csc(N)n3)ccc2OC)cc1`, the growth was 110% (inactive).

Regarding `CN1CCN(c2ccc(Nc3nc(NCCNS(=O)(=O)c4ccc5ccccc5c4)c4sccc4n3)cc2)CC1`, the growth was 35.2% (inactive). Regarding `CCn1c2ccc(/C=N/N(C)S(=O)(=O)CCN(C)C)cc2c2cc(/C=N/N(C)S(=O)(=O)CCN(C)C)ccc21`, the growth is 30.6% (inactive).

The values above are taken from PubChem BioAssay (NCI).
